AC50 and activity, negative = inhibition data for 96 compounds are collected here from PubChem BioAssay AID1851 (National Center for Advancing Translational Sciences (NCATS), 2009).

Broadly, the AC50 is the concentration at which the activity in the assay is half-maximal.

Out of some 16,000 compounds screened, about 4,000 (25%) were called active. Another 26% or so got no clear call; they are omitted. A selection follows. A number with no mark means an inactive call. Calls follow the shape of the dose curve; as a rule, active = well fitted curve in the direction sought with a large enough effect; inconclusive = small, poorly fitted or top-dose-only effect, or effect the other way; inactive = no such curve, though single readings can be large or run the other way.
% is scaled to controls: 0 for no effect and ±100 for the full control effect.

Cytochrome P450 2C9 (Homo sapiens), sequence (P11712 whole entry, looked up): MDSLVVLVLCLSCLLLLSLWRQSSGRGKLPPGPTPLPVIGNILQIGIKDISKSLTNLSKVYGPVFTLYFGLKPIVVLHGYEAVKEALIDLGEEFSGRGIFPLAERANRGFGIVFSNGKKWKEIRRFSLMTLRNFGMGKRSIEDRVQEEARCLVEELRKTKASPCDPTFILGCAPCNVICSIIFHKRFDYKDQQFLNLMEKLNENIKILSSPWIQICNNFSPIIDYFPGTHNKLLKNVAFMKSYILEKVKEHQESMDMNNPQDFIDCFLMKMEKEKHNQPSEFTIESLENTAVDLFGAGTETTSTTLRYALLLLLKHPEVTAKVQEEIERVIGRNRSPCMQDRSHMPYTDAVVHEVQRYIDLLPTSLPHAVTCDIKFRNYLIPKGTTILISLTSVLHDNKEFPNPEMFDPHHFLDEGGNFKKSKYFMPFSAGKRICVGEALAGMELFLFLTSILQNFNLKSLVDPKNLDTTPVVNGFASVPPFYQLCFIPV

The assay addresses Cytochrome P450 2C9 (Homo sapiens) (UniProt P11712). Kind of assay: Cytochrome panel assay with activity outcomes. The following applies: recombinant CYP, pro-luciferin dealkylation, luminescence, p450-cyp2c9; series mostly up to 57.1 µM.
Take `CN1CCN(c2nc3cc(C(F)(F)F)ccc3n3cccc23)CC1`: the AC50 entry was “inactive”. On the same count and under the same terms, the same measure for `COC(=O)c1ccc(C(NC(=O)c2ccccc2)[C@]2(C)C[C@H]2C2CCCCC2)cc1` (stereo partly specified): “inactive”; for `CN(C)c1ncc2nc(CCc3ccccc3)c(=O)n(CCc3ccccc3)c2n1`: 12.6 µM (active). Still for that read-out and setting: next, `COc1ccc(OC)c(C2C(C(=O)Nc3nc4ccccc4s3)=C(C)NC3=C2C(=O)CCC3)c1` (stereo unspecified): 0.631 µM (active); `COc1ccc(Oc2ncc3nc(-c4cc(F)cc(F)c4)c(=O)n(C)c3n2)cc1`: “inactive”; `COc1ccc(NC(=O)C23CC4CC(C2)CC(n2cnc(Br)n2)(C4)C3)c(C)c1`: “inactive”. With `O=C1[C@@H]2[C@H]3[C@H](O)[C@H](O)C/C(=N/OCc4ccccc4)[C@@H]3CC[C@H]2C(=O)N1c1ccc(F)cc1F`, the activity, negative = inhibition was 12.2% [at 11.4 µM]. Consider `CC1(C)Oc2ccc(C#N)cc2[C@H](N2CCCC2=O)[C@H]1O`, for which the AC50 result was “inactive”. Same read-out and setting: next, `Nc1nc2c(nc(Br)n2[C@@H]2O[C@H]3COP(=O)(O)O[C@@H]3[C@H]2O)c(=O)[nH]1`: “inactive”; `CCNc1ncc2nc(CCc3ccccc3)c(=O)n(-c3ccccc3)c2n1`: 12.6 µM (active); `O=C(O)c1cc2cc(Cc3cccnc3)ccc2o1`: “inactive”. The same measure, in the same setting: next, `C[N+]1(C)CCC[C@@H](OC(=O)C(O)(c2ccccc2)c2ccccc2)C1`: “inactive”. In the case of `Clc1ccccc1-c1nc(NCc2cccnc2)c2ccccc2n1`, the activity, negative = inhibition is -14.1% [at 2.29 µM]. Consider `Nc1ccn([C@@H]2O[C@H](COC(=O)C34CC5CC(CC(C5)C3)C4)[C@@H](O)[C@@H]2O)c(=O)n1`, for which the activity, negative = inhibition is -0.936% [at 11.4 µM]. Turning to `CC(C)N=C(Nc1ccc(Cl)cc1)c1cccnc1`, the AC50 result was “inactive”. On the same count and under the same terms, the same measure for `O=c1ccn([C@@H]2O[C@@H](COP(=O)(O)OP(=O)(O)O)[C@H](O)[C@@H]2O)c(=O)[nH]1`: “inactive”; for `CCOC(=O)c1c(C)[nH]c(C)c1C(=O)COC(=O)c1ccc(S(=O)(=O)N(CC)CC)cc1`: 0.355 µM (active).

Turning to `CN(C)c1ncc2nc(-c3cc(F)cc(F)c3)c(=O)n(CCc3ccccc3)c2n1`, the AC50 result is “inactive”.

On to `C[C@@H](c1ccccc1)N1C(=O)[C@H]2[C@H]3[C@H](O)[C@H](O)C/C(=N/OCc4ccccc4)[C@H]3CC[C@@H]2C1=O`, for which the activity, negative = inhibition was -20.1% [at 11.4 µM]. With `Cc1noc(C)c1-c1ccc2ncnc(NCc3cccs3)c2c1`, the activity, negative = inhibition is -7.45% [at 2.29 µM].

As to `Cc1cc(C(=O)NNC(=S)NC(C)c2ccccc2)c2ccccc2n1` (stereo unspecified), the AC50 was 3.16 µM (active). Same read-out and setting: next, `N#Cc1cc2[nH]c(=O)c(=O)[nH]c2cc1[N+](=O)[O-]`: “inactive”; `CCCN(CCC)CCCNC(=O)c1ccc2c(c1)N(CC)C(=O)c1ccccc1S2=O` (stereo unspecified): “inactive”; `N#Cc1cccc(NC(=O)N2CCCC3(CCN(C(=O)c4cnccn4)CC3)C2)c1`: “inactive”. On the same count and under the same terms, next, `O=C(CSc1nc2nc(-c3cccs3)cc(C(F)(F)F)c2c(=O)[nH]1)NCc1ccco1`: 0.631 µM (active); `Cc1cccc(C)c1NC(=O)N1CCC(N2CCCCC2)CC1`: “inactive”.

For the compound `CCN1C(=O)[C@H]2[C@@H]3[C@H](O)C=CC(=O)[C@H]3CC[C@H]2C1=O`, the activity, negative = inhibition is 17.9% [at 11.4 µM]. On to `Cc1nc2cnc(Oc3cccc(Cl)c3)nc2n(CCc2ccccc2)c1=O`, for which the AC50 result was “inactive”. The same measure, in the same setting: next, `COc1cc(C(=O)Nc2nc3ccc4nc(C)sc4c3s2)cc(OC)c1OC`: “inactive”. Still for that read-out and setting: the same measure for `CC1CCN(S(=O)(=O)c2ccc3c(c2)C(=NO)c2cc(S(=O)(=O)N4CCC(C)CC4)ccc2-3)CC1`: 3.98 µM (active). The same measure, in the same setting: next, `COc1ccc(-c2cc(C(=O)Nc3cc(OC)c(OC)c(OC)c3)no2)cc1OC`: “inactive”. `O=C(c1ccncc1)N1CCC[C@@]2(CCN(c3ccccc3)C2)C1`: the AC50 entry is “inactive”. Still for that read-out and setting: the same measure for `C#C[C@@]1(OC(C)=O)CC[C@@H]2[C@@H]3CCC4=C[C@@H](OC(C)=O)CC[C@H]4[C@H]3CC[C@]21C`: 15.8 µM (active). The same measure, in the same setting: next, `COc1cc(/C=N/NC(N)=O)c(Br)cc1OCC(=O)Nc1ccccc1C`: 3.16 µM (active).

As to `NC(=NC1C2CC3CC(C2)CC1C3)Nc1ccc(I)cc1` (stereo unspecified), the AC50 result was “inactive”. As to `CCCCCCCCCCCC1=C(O)C(=O)C=C(O)C1=O`, the AC50 entry is “inactive”.

Consider `CCN1CCN(C(=O)N[C@H](C(=O)N[C@@H]2C(=O)N3[C@@H]2SC(C)(C)[C@@H]3C(=O)O)c2ccccc2)C(=O)C1=O`, for which the activity, negative = inhibition is 25.1% [at 25.6 µM]. As for `COC(=O)[C@@H]1CC[C@H](C)[C@@H](c2ccc(C)cc2)N1C(=O)c1ccc(/C=N\OC[C@@H](C)[C@H](OCc2ccccc2)C(C)C)cc1`, the activity, negative = inhibition was -24.2% [at 11.4 µM]. With `C=CCNc1nc(-c2ccc(Cl)cc2)cs1`, the AC50 was 22.4 µM (active). The same measure, in the same setting: the same measure for `O=c1c(Oc2ccccc2Br)c(C(F)(F)F)oc2c(CN3CCCC3)c(O)ccc12`: “inactive”. On the same count and under the same terms, next, `COc1cc(/C=C(/C#N)c2nc3ccccc3[nH]2)ccc1Oc1ncccc1[N+](=O)[O-]`: 2 µM (active). Still for that read-out and setting: next, `COc1ccccc1CN1CC[C@@]2(CCCN(C(=O)c3cccn3C)C2)C1`: “inactive”.

Regarding `CS(=O)(=O)Nc1cccc(-c2nc(NCCN3CCOCC3)c3ccccc3n2)c1`, the activity, negative = inhibition is 3.9% [at 2.29 µM].

In the case of `COc1ccccc1N1CCN(C[C@@H](O)COc2cccc3ccccc23)CC1`, the activity, negative = inhibition is 18.2% [at 25.6 µM]. As to `C/C(=C\C1CCCCC1)C(NC(=O)c1ccc(C(F)(F)F)cc1)c1ccc(-c2ccccc2)cc1` (stereo unspecified), the AC50 result is “inactive”. `COc1cccc(/C=c2/s/c(=C(\C#N)C(=O)N3CCOCC3)n(-c3ccccc3)c2=O)c1`: the AC50 entry was “inactive”. On the same count and under the same terms, next, `COc1cc(/C=N\NC(=O)C2C(=O)NCC2c2ccccc2)cc(OC)c1O` (stereo unspecified): “inactive”; `CC1=CC(=O)N(c2cccc(C(F)(F)F)c2)C1c1ccc(Cl)cc1` (stereo unspecified): 12.6 µM (active). On the same count and under the same terms, next, `COCC(=O)N1CCC2(CC1)CN(C(=O)Nc1ccc(OC)cc1)C2`: “inactive”. Regarding `CC(C)[C@@H](OCc1ccccc1)[C@H](C)/C=N\OC[C@@H](O)[C@@H]1O[C@@H]2OC(C)(C)O[C@@H]2[C@H]1O`, the activity, negative = inhibition was -22.1% [at 11.4 µM]. As for `CC[C@@H]1CC(=O)N(SC[C@H](N)C(=O)O)C1=O`, the activity, negative = inhibition is 10.2% [at 11.4 µM]. Consider `CCS(=O)(=O)N1CCN(c2c(Cl)cccc2[N+](=O)[O-])CC1`, for which the AC50 is 11.2 µM (active).

As for `O=C(COc1ccc(Br)cc1)Nc1ccc([N+](=O)[O-])cn1`, the AC50 result was “inactive”. On the same count and under the same terms, next, `CCCCCCCNS(=O)(=O)c1cccc2c(Cl)cccc12`: “inactive”. On the same count and under the same terms, next, `Cc1cc(C)nc(Nc2ncc(O)n2-c2ccccc2)n1`: “inactive”. On to `CCOc1c(Cl)cc(C(=O)Nc2ccccc2-c2ccccc2)cc1Cl`, for which the AC50 was 2.82 µM (active).

Consider `CC1(C)C2([N+](=O)[O-])CN3CC1([N+](=O)[O-])CN(C2)C3c1ccccc1` (stereo unspecified), for which the AC50 entry is “inactive”. Same read-out and setting: the same measure for `Cc1ccc2nc(Nc3nc(-c4ccccc4)cc(=O)[nH]3)nc(C)c2c1`: 2.82 µM (active). For `O=C(NC(=S)NNC(=O)c1cccs1)c1ccco1`, the AC50 was 15.8 µM (active).

On to `CCCCCCCC/C=C\CCCCCCCC(=O)NCc1ccc(O)c(OC)c1`, for which the AC50 entry was “inactive”. Same read-out and setting: next, `O=C(c1cccc(F)c1)N1CCC2(CC1)CN(c1ccc(-c3ccccc3)cc1)C2`: “inactive”. Take `Cc1ccc(O)c(C(=O)c2cc(C#N)c(=O)n(-c3c(C)n(C)n(-c4ccccc4)c3=O)c2)c1`: the AC50 is 15.8 µM (active). Still for that read-out and setting: next, `CCOC(=O)c1cnc2c(cnn2CC)c1NN=C(C)C`: “inactive”. Turning to `O=C(Nc1cccc(C(=O)Nc2ccc(S(=O)(=O)O)c3cc(S(=O)(=O)O)cc(S(=O)(=O)O)c23)c1)Nc1cccc(C(=O)Nc2ccc(S(=O)(=O)O)c3cc(S(=O)(=O)O)cc(S(=O)(=O)O)c23)c1`, the AC50 result is “inactive”. The same measure, in the same setting: the same measure for `CCOC(=O)c1cnc(-c2ccccc2)nc1Oc1ccc(Cl)cc1`: “inactive”. On the same count and under the same terms, the same measure for `O=C(CCc1ccccc1)NNC(=S)NC(=O)c1ccccc1`: 15.8 µM (active).

Consider `CC(=O)c1cnc2cc(C)nn2c1C`, for which the AC50 entry was “inactive”. Same read-out and setting: next, `CN1CCN(c2ncc3ncc(=O)n(-c4ccccc4)c3n2)CC1`: “inactive”. On the same count and under the same terms, the same measure for `O=C(Nc1ccccc1N1CCOCC1)c1cnccn1`: 2 µM (active); for `COC(=O)[C@@H]1C[C@H]1[C@@H](NC(=O)c1cnccn1)c1ccccc1`: “inactive”. Regarding `O=C(O)/C=C(/C(=O)O)[C@]12CCN3CC4=CCO[C@@H]5CC(=O)N[C@@H]1[C@H]5[C@H]4C[C@H]32`, the activity, negative = inhibition is -2.53% [at 11.4 µM].

In the case of `Cc1noc(C)c1-c1cncnc1NCCN1CCOCC1`, the activity, negative = inhibition is -15.1% [at 2.29 µM]. Same read-out and setting: next, `Cn1c(=O)c2[nH]c(COCc3nc4c([nH]3)c(=O)n(C)c(=O)n4C)nc2n(C)c1=O`: 7.37% [at 11.4 µM]. Take `NC(=NCCC[C@H](N)C(=O)O)NO`: the AC50 result was “inactive”. Regarding `CC(=O)N1CCC2(CCN(Cc3nccs3)CC2)CC1`, the AC50 entry is “inactive”. For the compound `CC(=O)N1CCC2(CCCN(c3ncccn3)C2)CC1`, the AC50 entry is “inactive”. For the compound `CCN(CC)C(=O)c1ccc(O)c(OC)c1`, the activity, negative = inhibition is 3.47% [at 25.6 µM]. In the case of `Cc1ccccc1Oc1ncnc2oc(-c3ccccc3)cc12`, the AC50 is 3.98 µM (active). The same measure, in the same setting: next, `CCn1c(C)c(/C=N/Nc2nc3ccccc3s2)c2ccccc21`: “inactive”; `Cn1c(=O)c(-c2cccc(C#N)c2)nc2cnc(Oc3ccccc3)nc21`: “inactive”; `CC(=O)c1ccc(N2CCC(c3cc(-c4ccc(Cl)cc4Cl)n[nH]3)CC2)c([N+](=O)[O-])c1`: 3.98 µM (active). In the case of `CC(=O)OC[C@@H]1O[C@H](C/C=N\O[C@@H](C)CN2CCCc3nc(C)c(C)cc32)C=C[C@@H]1OC(C)=O`, the activity, negative = inhibition is -0.762% [at 11.4 µM]. Consider `NS(=O)(=O)c1ccc(NS(=O)(=O)c2ccc(NC(=O)c3ccc(-c4ccccc4)cc3)cc2)cc1`, for which the AC50 is 0.2 µM (active). On the same count and under the same terms, next, `CCOc1nc(N=C(N)N)nc2c(C)cccc12`: “inactive”; `O=C1NCC2(CCN(CCc3ccccc3)CC2)O1`: “inactive”; `CCOC(=O)c1nnc(-c2ccccc2)nc1NCc1ccccc1`: 25.1 µM (active). Consider `Cc1ccc(-n2nc3c(c2NC(=O)c2cccs2)CSC3)cc1`, for which the AC50 is 3.55 µM (active). On to `c1cnc(Nc2nc(-c3ccc4ccccc4c3)cs2)nc1`, for which the AC50 result is “inactive”.

With `N#CC1=C(N)OC2=C(C(=O)CCC2)C12CCC1(CC2)OCCO1`, the AC50 result was “inactive”. `Cc1ccc(-c2csc(N3CCC(NS(=O)(=O)c4ccc5c(c4)OCCO5)CC3)n2)cc1`: the AC50 was 3.55 µM (active).

Turning to `O=C(Nc1ccc2nc(SCc3ccc(Cl)cc3)sc2c1)c1ccccc1C(=O)N1CCOCC1`, the AC50 entry was “inactive”.

In the case of `CCOc1ccc(NC2=NCC(=O)N2Cc2cccs2)cc1`, the concentration at half-maximal activity (AC50) was 17.8 µM (active). Same read-out and setting: the same measure for `CCOc1ccc(CC(C(N)=O)C(N)=O)cc1CN(C)C`: “inactive”; for `Cc1ccc(NC2=NC(c3ccccc3)n3c(nc(C)cc3=O)N2)c(C)c1` (stereo unspecified): 35.5 µM (active). Regarding `Cc1nc2c(n1C1CCCCC1)C(=O)c1ccccc1C2=O`, the AC50 is 15.8 µM (active).

With `COC(=O)c1ccccc1-c1ccc(/C=C2\C(=O)N(c3ccccc3)N=C2c2ccccc2)o1`, the AC50 was 5.62 µM (active).
